# HCMV antiviral: inhibitors of human cytomegalovirus; activity change, negative = inhibition, % at 57.5 µM; HFF cells, HCMV-luciferase reporter, 72 h; hits give low values; 4.5% of 410,000 active; in the data active means activity change below about -60%; inconclusive means no clear call, values can overlap the other calls; inactive means above about -39%; further: on the % scale 0 is the no-effect control and ±100 the full control effect
#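 Two-dose cell screen: HFF monolayers treated with compounds and infected with luciferase-expressing HCMV at 1 PFU/cell, 72 h at 37C, then lysed for luciferase measurement.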
# HCV inh: blocks hepatitis C virus; Huh7.5.1 HCVcc-Cre infection, luciferase reporter, 44 h; Potency, µM (series often up to 41.8 µM), for inactives: top-dose activity change, negative = inhibition, actives largely listed as inhibitors; 3.4% of 340,000 active; further: potency means the concentration at half of the fitted maximal effect; on the % scale 0 is the no-effect control and ±100 the full control effect
#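 After 44 h co-culture of compound, cells and HCVcc-Cre (~0.5 moi), substrate is added for 15 min at room temperature and luciferase measured over 15 sec. Cells were seeded at 1,000/well and pre-cultured 4 h.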
# Shiga toxin inh: Shiga toxin inhibition | Vero cells, Shiga toxin protein synthesis inhibition reporter | inhibition, % at 38.7 µM | 9.2% of 290,000 active | AID 2315; in the data active means inhibition mostly above about 28%, no sharp cut-off; inactive means mostly below about 43%; further: 0% is about no effect
# CHX counter: counter-screen for Shiga toxin inhibitors: cycloheximide protein synthesis inhibition. 12% of 300,000 active. max response, %. cell reporter, cycloheximide protein synthesis inhibition counterscreen; in the data active means max response mostly above about 13%, no sharp cut-off; inactive means mostly below about 14%; further: read at 38.3 µM for the half of the compounds with a filed dose; 0% is about no effect
# Pf growth 96h: P. falciparum growth inhibition at 96 hours. Potency, µM (series often up to 28.7 µM), without a hit: at the top dose activity change, negative = inhibition, hits mostly inhibitors. P. falciparum luciferase reporter growth, 96 h. AID 504834. 6.9% of 320,000 active; further: potency means the concentration at half of the fitted maximal effect; on the % scale 0 is the no-effect control and ±100 the full control effect
#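 Compounds incubated with erythrocytes infected by luciferase-expressing P. falciparum (2% hematocrit, 0.05% parasitemia final) for 96 hours, 37 C in 5% CO2. Growth inhibition scored as decreased luciferase luminescence.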
# Pf growth 48h: inhibits P. falciparum growth in the first generation, 48 h; 5.9% of 310,000 active; Potency, µM (doses to about 28.7 µM), inactives show at the top dose activity change, negative = inhibition, hits mostly inhibitors; P. falciparum luciferase growth in erythrocytes, 48 h; AID 504832; further: potency means the concentration at half of the fitted maximal effect; on the % scale 0 is the no-effect control and ±100 the full control effect
#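 Here the parasites carry a stable luciferase gene and grow inside erythrocytes in Albumax-based RPMI medium with compound for one erythrocytic cycle. Activity is scored as loss of luminescent signal.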
# * = called active by the depositor; ? = inconclusive; nt = no result shown; ! = a repeat was not active. Most compounds without a hit are left out; they make up all but 21% or so of the library. Unless noted, the call rests on the fitted dose curve; in most records, active means well fitted inhibition curve with a large enough effect; inconclusive means small, poorly fitted or top-dose-only effect, or another doubt; inactive means no such curve, though single readings can be large or run the other way.
SMILES,HCMV antiviral,HCV inh,Shiga toxin inh,CHX counter,Pf growth 96h,Pf growth 48h
COc1ccc2nc(N(Cc3cccnc3)C(=O)c3ccc(Cl)cc3)sc2c1,41.0,nt,nt,nt,nt,nt
CCn1cc(C(=O)NCCCOC(C)C)c(=O)c2cc(S(=O)(=O)N3CCC(C)CC3)ccc21,0.0,5.2%,-1.7,-6.3,1.04µM*,?
CCC1CCCCN1C(=O)Cn1c(=O)n(CCCCCC(=O)NCc2ccccc2Cl)c(=O)c2sccc21 (centres undefined),2.3,nt,nt,nt,nt,nt
CC(C(=O)NCCC1=CCCCC1)N1C(=O)c2ccccc2C1=O (centres undefined),1.2,12.1%,-11.0,-2.5,5.86µM*,-18.5%
O=C(c1ccccc1Sc1cccc2ccccc12)N1CCOCC1,-20.7,?,-6.2,-2.2,?,10.4µM*
CCOC(=O)c1c(N)c(C#N)cn1-c1ccccc1,17.8,2.9%,-4.2,2.2,nt,8.6%
CCCc1cc2c(=O)c(-c3nc4ccccc4s3)c(COCC(=O)O)oc2cc1O,29.3,-18.9%,95.1*,43.4*,15.4%,24.3%
COc1ccc2sc(N(CCCN(C)C)C(=O)c3nc4ccccc4s3)nc2c1,40.1,4.0%,9.9,13.9,77.2%,32.2%
CCOC(=O)Cc1csc(NC(=O)Cc2ccccc2[N+](=O)[O-])n1,31.7,-4.0%,84.9,17.7*,?,11.7%
O=C(CN1CCN(S(=O)(=O)/C=C/c2ccccc2)CC1)NCC(F)(F)F,-13.6,-16.9%,-13.3,-10.2,?,-26.5%
Cc1c(OCC(F)(F)F)ccnc1CS(=O)c1nc2ccccc2[nH]1 (centres undefined),22.4,?,116.0*!,26.6*,-18.0%,10.3%
CCOC(=O)c1c(NC(=O)c2cccs2)sc(C)c1CC,-37.7,8.91µM*,12.2,3.9,?,?
COC(=O)c1cc(OC)c(OC)cc1NC(=O)c1ccc2c(c1)CCN2S(C)(=O)=O,-3.2,nt,nt,nt,nt,nt
O=c1c2ccccc2ncn1-c1ccccc1C(F)(F)F,?,5.8%,24.6,2.0,34.6%,-28.4%
O=C(NCc1ccc[n+](CCCCS(=O)(=O)[O-])c1)c1ccc(OC(F)F)cc1,nt,nt,-17.1,10.0,26.2%,-2.2%
Cn1c(CCc2ccc(N)cc2)nc2ccccc21,89.4,15.7%,60.0,31.8*,31.6%,133.0%
COC(=O)c1ccc(OCC2c3cc(OC)c(OC)cc3CCN2C(=O)C2CC2)cc1 (centres undefined),45.7,-14.9%,1.3,1.6,?,11.7µM*
O=C(Nc1cc(=O)[nH]c2nc(-c3ccc(Cl)cc3)nn12)c1ccccc1,nt,3.3%,-10.0,-1.5,0.329µM*,0.586µM*
Cc1nn(-c2ccc(C(=O)NCC(c3ccco3)N3CCCC3)cc2)c(C)c1Cl (centres undefined),-10.9,-27.3%,nt,nt,0.828µM*,?
CN(C)S(=O)(=O)c1cccc(C(=O)OCC(=O)NCc2ccccc2)c1,47.7,8.9%,-9.6,-7.7,24.5%,nt
CCOC(=O)c1c(C)oc2ncnc(Nc3ccc(F)cc3Cl)c12,8.4,nt,nt,nt,nt,nt
C=CCSc1nc2ccccc2c(=O)[nH]1,13.6,5.1%,-8.5,-1.4,-15.5%,nt
O=C1CN(C(=O)c2ccc(Cl)c([N+](=O)[O-])c2)c2ccccc2N1,19.7,?,-8.8,-2.1,?,-16.6%
Cc1cccc(Nc2cc(C)nc3nc(Cc4ccc(Cl)cc4)nn23)c1,-14.8,nt,nt,nt,nt,nt
Cc1ccc2nc(N3CCN(C(=O)c4ccccc4F)CC3)c(C#N)cc2c1,-18.6,-25.7%,nt,nt,nt,nt
SMILES,HCMV antiviral,HCV inh,Shiga toxin inh,CHX counter,Pf growth 96h,Pf growth 48h
C=CC[N@@+]12CC[C@]34c5ccccc5N5/C=C6\C7N(/C=C(\C53)[C@@H](C[C@@H]41)/C(=C/CO)C2)c1ccccc1[C@@]71CC[N@@+]2(CC=C)C/C(=C\CO)[C@@H]6C[C@@H]12 (some centres undefined),?,16.2%,nt,nt,-13.9%,?
CCn1ccnc1CNCc1cn(-c2cc(C)ccc2C)nc1-c1ccccc1,13.6,?,-29.9,-2.0,?,?
O=c1[nH]c(SCc2c(F)cccc2Cl)nc2c1CCC2,-10.9,nt,nt,nt,nt,nt
Cc1ccc(Nc2nnc(SCC3CCCCO3)s2)cc1 (centres undefined),-9.1,1.1%,54.2*,40.6*,?,-5.8%
O=C1CCCc2sccc2N1,-20.1,13.6%,30.8,7.8,3.29µM*,19.1%
CCOc1ccc(C(=O)OC2CCN(C)CC2)cc1,-1.8,14.3%,25.8,14.0*,39.0%,9.7%
COc1ccc2c(=O)c(C)c(-c3ccccc3)oc2c1CN(C)C,nt,nt,nt,nt,?,-14.6%
Cc1ccc(Oc2nc(C(F)(F)F)nc3ccccc23)cc1,-69.1*,-1.5%,13.4,6.2,49.4%,-5.0%
COCCOc1nc2c(c(=O)n(C)c(=O)n2C)n1Cc1cccc(OC)c1,?,11.2µM*,-6.2,8.8,?,nt
C=CCC[C@H](Cc1ccc(F)cc1)C(=O)OC[C@@H](NC(=O)[C@H](CC=C)CC(=O)NCCO)c1ccccc1,-23.2,12.3%,nt,nt,nt,nt
CC(=O)Nc1ccccc1-c1nc2ccccc2n(CC(=O)c2ccc(Br)cc2)c1=O,-17.6,nt,nt,nt,nt,nt
O=C(CCS(=O)(=O)c1ccccc1)Nc1nc2cc3c(cc2s1)OCO3,-1.3,0.4%,54.6,34.3*,-22.5%,0.7%
CC(=O)Nc1ccc(OC(=O)c2cc3cc(Br)ccc3oc2=O)cc1,-1.3,11.5%,2.7,0.8,4.15µM*,4.4%
Cc1ccc(C(=O)c2coc3ccc(O)c(Cl)c23)cc1,57.1,-9.6%,72.3*,36.3*,24.3%,nt
O=c1c2cc(N3CCOCC3)ccc2[nH]c(=S)n1CCCN1CCN(c2ccccc2F)CC1,nt,2.0%,0.5,-0.4,-1.9%,19.1%
COc1ccc(CN2C(=O)C(n3ccc4ccccc43)c3cc(Cl)ccc32)cc1 (centres undefined),-83.7*,nt,nt,nt,nt,nt
COc1ccccc1NC(=O)c1sc2nc(N3CCOCC3)c3c(c2c1N)CC(C)(C)OC3,8.6,nt,nt,nt,nt,nt
O=[N+]([O-])c1ccccc1NC1CCN(Cc2ccccc2)CC1,-24.4,1.7%,-1.6,2.1,47.4%,?
CCOC(=O)C1=C(C)OC(N)=C(C#N)C1c1ccsc1 (centres undefined),4.8,21.2%,61.2,-3.0,-11.1%,-9.4%
CCOc1ccc2nc(N3CCCC(C(=O)NCCCN4CCOCC4)C3)sc2c1 (centres undefined),117.1,-8.2%,58.1*,27.7*,?,28.5%
COc1ccc(Cc2nc3ccccc3n2C)cc1,-29.1,13.0%,-1.7,2.0,7.9%,4.1%
